# Screens from PubChem BioAssay.
# M1 ag parental – M1 agonist counterscreen hit in parental CHO-K1 cells; Fluo-8 calcium fluorescence; scaled to maximal ATP response, vehicle zero; activation, % at 3 µM; actives 0.48% (n = 360,000); in the data active = activation above about 15%;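 also: untransfected CHO-K1 host cells lacking M1 receptor as counterscreen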
# CHO-K1 Ca antag – nonselective inhibitor or artifact in parental CHO-K1 cells; actives 0.6% (n = 360,000); inhibition, % at 3 µM; ATP-induced calcium, Fluo-8 fluorescence;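 active = inhibition above a per-plate cutoff, the plate's mean sample inhibition plus 3 SD, cut at about 24% in these data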
# M1 ag – agonists of human M1 muscarinic receptor; CHO-K1 hM1, Fluo-8 calcium fluorescence, agonist mode; 0% DMSO, 100% acetylcholine EC100; actives 0.33% (n = 360,000); P11229; activation, % at 3 µM;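 active = activation above the run's mean compound activation plus 3 SD, cut at about 16% in these data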;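 also: peak over basal fluorescence ratio within a 140 s kinetic read after compound addition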
# Target sequence (P11229 whole entry, looked up): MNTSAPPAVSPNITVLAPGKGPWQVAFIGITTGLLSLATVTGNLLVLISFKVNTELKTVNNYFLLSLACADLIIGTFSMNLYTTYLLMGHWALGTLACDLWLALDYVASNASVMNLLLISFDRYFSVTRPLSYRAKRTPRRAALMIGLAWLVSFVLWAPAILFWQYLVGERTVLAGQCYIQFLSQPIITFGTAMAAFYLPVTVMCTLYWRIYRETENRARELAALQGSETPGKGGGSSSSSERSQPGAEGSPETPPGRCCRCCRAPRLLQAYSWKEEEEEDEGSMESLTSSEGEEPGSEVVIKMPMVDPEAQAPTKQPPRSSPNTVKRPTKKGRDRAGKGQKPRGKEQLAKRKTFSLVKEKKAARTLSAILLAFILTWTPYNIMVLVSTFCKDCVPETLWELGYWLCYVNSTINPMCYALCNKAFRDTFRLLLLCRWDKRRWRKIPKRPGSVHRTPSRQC
# CHO-K1 Ca PAM – nonselective activator or artifact in parental CHO-K1 calcium assay; ATP EC20, Fluo-8 calcium fluorescence; 0% at ATP EC20, 100% at ATP max; activation, % at 3 µM; actives 0.02% (n = 360,000);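 active = activation above the run cutoff, the mean activation of all test compounds plus 3 SD, cut at about 40% in these data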;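 also: peak over basal fluorescence ratio in a 140 s read after ATP addition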
# CHRM1 antagonist – human CHRM1 antagonism | CHO-K1 hM1, Fluo-8 calcium fluorescence, ACh EC80 antagonist | inhibition, % at 3 µM | actives 1.3% (n = 360,000);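 active = percent inhibition above its own plate's cutoff, namely the mean of that plate's compound wells plus 3 SD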;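 also: peak over basal fluorescence ratio during 140 s after agonist addition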
# M1 PAM – potentiates human M1 receptor response to acetylcholine; P11229; CHO-K1 hM1, Fluo-8 calcium fluorescence, ACh EC20; 0% = ACh EC20, 100% = maximal ACh; activation, % at 3 µM; actives 0.088% (n = 360,000); in the data active = activation above about 19%, passing the limit was not always enough
# Hits are given with their value; – = inactive; ! = a repeat was not active. Hits are enriched below; roughly 2.3% of the tested compounds scored in any of these assays.
SMILES,M1 ag parental,CHO-K1 Ca antag,M1 ag,CHO-K1 Ca PAM,CHRM1 antagonist,M1 PAM
CC(CCCN1CCCC1)Nc1ccnc2cc(Cl)ccc12 (stereo not drawn),–,–,–,–,57.6,–
Cc1c(C(=O)NCc2ccc([N+](=O)[O-])cc2)sc(=O)n1Cc1ccc(-c2ccccc2)cc1,–,–,–,–,–,–
O=C(NCC1CCCO1)C1CCC(=O)N1Cc1ccccc1Cl (stereo not drawn),–,25,–,–,–,–
COc1cccc(C2SCC(=O)N2c2ccc(Cl)cc2)c1OC (stereo not drawn),–,–,–,–,50.7,–
CCOC(=O)N1CCC(NC(=O)c2cc(C(=O)Nc3ccc(S(=O)(=O)N4CCCCC4)cc3)ccc2CO)CC1,19.2,–,–,–,–,–
CCCS(=O)(=O)NC(=O)C1(C)CCCN(C(=O)Cc2ccc3ccccc3c2)C1 (stereo not drawn),–,–,–,–,–,–
O=S(=O)(c1ccccc1)N1CCC(O)(CSc2ccc(Cl)cc2)CC1,–,28.9,–,–,–,–
COc1ccc(OC(C)C(=O)N(C)Cc2nc(-c3ccc(OC)cc3)no2)cc1 (stereo not drawn),–,–,–,–,–,–
COc1cc(C(C)=O)ccc1OCC(=O)Nc1ccc(S(=O)(=O)N2CCCCC2)cc1,–,–,–,–,–,–
CN1CCN(/C=N/c2c(C#N)cnn2-c2ccccc2)CC1,–,–,–,–,30,–
CCCCOc1ccc(C(=O)NCC(=O)N2CCN(Cc3ccc4c(c3)OCO4)CC2)cc1,–,–,–,–,30,–
Cc1ccc(C(C)C)c(OCCN(C)C)c1,–,–,–,–,57,–
O=C(COC(=O)c1cc(S(=O)(=O)N2CCCC2)ccc1O)NCCc1ccccc1,–,–,–,–,–,–
COc1cc(C(=O)Nc2ccc(Oc3ncnc4sc(-c5ccccc5)cc34)cc2)cc(OC)c1OC,–,–,–,–,–,–
COc1cccc(NC(=O)Nc2ccncc2)c1,–,–,–,–,–,–
O=C1CCC(C(=O)N2CCCC(Nc3ccc(F)cc3)C2)=NN1 (stereo not drawn),–,–,–,–,–,–
CCOC(=O)N1CCC(NC2CCCCCCC2)CC1,–,–,–,–,74,–
O=C(NCc1ccccn1)c1cc(S(=O)(=O)N2CCCCC2)ccc1Cl,–,–,–,–,–,–
CN(c1ccc(OCC(=O)OCC(=O)Nc2ccc(F)cc2)cc1)S(=O)(=O)c1ccc(Cl)cc1,–,–,–,–,–,–
C#CCCCCCCC#CCN(C)C,–,26,41,–,–,–
CC1CCc2c(sc3ncnc(NS(=O)(=O)c4cccs4)c23)C1 (stereo not drawn),–,–,–,–,–,–
Cc1cccc(NC(=O)c2c(O)c3ccccc3n(C)c2=O)c1,–,–,–,–,–,–
CN(C)c1ccc(CN2CCC(C(=O)NC(c3ccc(F)cc3)c3ccc4ccccc4n3)CC2)cc1 (stereo not drawn),–,–,–,–,53.8,–
CCOC(=O)c1cnc2ccc(OCC)cc2c1N1CCN(C)CC1,–,–,–,–,–,–
COc1cc(S(=O)(=O)Nc2ccc3c(c2)C(=O)N(C)C3=O)ccc1NC(C)=O,–,–,–,–,–,–
SMILES,M1 ag parental,CHO-K1 Ca antag,M1 ag,CHO-K1 Ca PAM,CHRM1 antagonist,M1 PAM
Cc1cc(Cl)c(S(=O)(=O)N2CCN(c3ccccn3)CC2)cc1OCC(=O)NC1CCCCC1,–,–,–,–,26.4,–
O=C(O)c1ccc2c3c(cccc13)C(=O)N(c1ccccc1)C2=O,–,–,–,–,–,–
CC(C)(C)Nc1c([N+](=O)[O-])c(=O)sc2ccccc12,–,–,–,–,–,–
CCOC(=O)c1[nH]c2ccc(Br)cc2c1NC(=O)CCN1CCCC(C)(C)C1,–,–,–,–,90,–
COc1ccc(C(=O)C[n+]2ccccc2/C=N/O)cc1,–,–,–,–,–,–
N#Cc1c(F)cccc1N1CCN(Cc2ccc3c(c2)OCO3)CC1,–,–,–,–,66,–
Cc1cccc([C@@H]2C[C@H]3CN(Cc4cccc(Cl)c4)C(=O)[C@]34CCCN24)n1,–,–,–,–,23.3,–
CCOC(=O)N1CCN(CCC(=O)Nc2cccc(Cl)c2C)CC1,–,–,52,–,39,–
CCCNC(=O)c1cc(C2CCCN(C(=O)c3ccc(NC(C)=O)cc3)C2)on1 (stereo not drawn),–,–,–,–,–,–
CC1(C(=O)NCc2cccc(C(F)(F)F)c2)CCN1Cc1ccc2ccccc2c1 (stereo not drawn),–,–,–,–,32.0,–
COC(=O)c1ccccc1S(=O)(=O)N1CCC(C(=O)NC2CCCCC2)CC1,–,–,–,–,–,–
CCN1CCN(c2ccc(S(=O)(=O)N3CCOCC3)cc2NC(=O)c2ccccc2OC(F)F)CC1,–,–,20.2,–,–,–
CC(C)N(C(=S)NCc1ccccc1)c1ccccc1,–,–,–,–,–,–
CC(C)N(C(=S)NCc1ccccc1)C(C)C,–,25.9,–,–,–,–
CC(=O)c1ccccc1C(=O)N1CCCC(CNC(=O)c2ccc(F)cc2)C1 (stereo not drawn),–,–,–,–,–,–
OCCC1CN(Cc2nc(-c3ccc(F)cc3)cs2)CCN1CCc1ccccc1 (stereo not drawn),–,–,–,–,–,–
Cc1ccc(NC(=S)N2C3CCCC2CC(NC(=O)C2CC2)C3)cc1C (stereo not drawn),–,–,–,–,–,–
COc1cccc(-c2cnc(C(O)c3c(C)ccc4ccccc34)[nH]2)c1 (stereo not drawn),20,–,–,–,–,–
CCOc1ccc(C(C)C)cc1S(=O)(=O)N1CCN(C(=O)c2ccco2)CC1,–,–,–,–,–,–
CCOc1ccccc1CN1CCCC(CNS(=O)(=O)c2ccc(OC)cc2)C1 (stereo not drawn),–,–,–,–,38,–
CCN(CC(=O)NCc1cccs1)C(=O)/C=C/c1cc(OC)ccc1OC,–,24,–,–,–,–
CCOC(=O)C1CCCN(c2cc(C)nc3cc(-c4ccc(F)cc4)nn23)C1 (stereo not drawn),–,–,46,–,–,–
[2H]c1c([2H])c([2H])c(C(=O)c2sc(N3CCCCCC3)nc2-c2ccccc2)c([2H])c1[2H],–,–,–,–,39.3,–
CCC1CCCCN1CCCNC(=O)CSc1nc2nc(C)c(Cc3ccc(C)cc3)c(C)n2n1 (stereo not drawn),–,–,–,–,69,–
CC(Oc1ccccc1)C(=O)N(CCC1=CCCCC1)c1c(N)n(Cc2ccccc2)c(=O)[nH]c1=O (stereo not drawn),–,–,–,–,–,–
Cc1ccc2nc(SC(C)C(=O)N3CCOCC3)[nH]c2c1 (stereo not drawn),–,–,–,–,–,–
Cc1csc2c(N3CCN(C(=O)c4ccc(C(C)(C)C)cc4)CC3)ncnc12,–,–,–,–,–,–
